Measured values: paper PMC4336329 (PLoS ONE, 2015)
About 14,000 (4.5%) of roughly 310,000 compounds showed an effect of 50% or more. Effects have a minus sign here. Many of the other results were omitted from the sample, so strong results are more common in it than they were.

Molecular target: human ether-à-go-go-related gene (hERG) potassium channel (human, UniProt Q12809)
Experiment: primary screen, population patch clamp on CHO cells stably expressing hERG; higher = less effect of the substance
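Further: peak tail current of the secondary pulse compared with the same well before compound.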

Chain of human ether-à-go-go-related gene (hERG) potassium channel (Q12809 whole entry, looked up): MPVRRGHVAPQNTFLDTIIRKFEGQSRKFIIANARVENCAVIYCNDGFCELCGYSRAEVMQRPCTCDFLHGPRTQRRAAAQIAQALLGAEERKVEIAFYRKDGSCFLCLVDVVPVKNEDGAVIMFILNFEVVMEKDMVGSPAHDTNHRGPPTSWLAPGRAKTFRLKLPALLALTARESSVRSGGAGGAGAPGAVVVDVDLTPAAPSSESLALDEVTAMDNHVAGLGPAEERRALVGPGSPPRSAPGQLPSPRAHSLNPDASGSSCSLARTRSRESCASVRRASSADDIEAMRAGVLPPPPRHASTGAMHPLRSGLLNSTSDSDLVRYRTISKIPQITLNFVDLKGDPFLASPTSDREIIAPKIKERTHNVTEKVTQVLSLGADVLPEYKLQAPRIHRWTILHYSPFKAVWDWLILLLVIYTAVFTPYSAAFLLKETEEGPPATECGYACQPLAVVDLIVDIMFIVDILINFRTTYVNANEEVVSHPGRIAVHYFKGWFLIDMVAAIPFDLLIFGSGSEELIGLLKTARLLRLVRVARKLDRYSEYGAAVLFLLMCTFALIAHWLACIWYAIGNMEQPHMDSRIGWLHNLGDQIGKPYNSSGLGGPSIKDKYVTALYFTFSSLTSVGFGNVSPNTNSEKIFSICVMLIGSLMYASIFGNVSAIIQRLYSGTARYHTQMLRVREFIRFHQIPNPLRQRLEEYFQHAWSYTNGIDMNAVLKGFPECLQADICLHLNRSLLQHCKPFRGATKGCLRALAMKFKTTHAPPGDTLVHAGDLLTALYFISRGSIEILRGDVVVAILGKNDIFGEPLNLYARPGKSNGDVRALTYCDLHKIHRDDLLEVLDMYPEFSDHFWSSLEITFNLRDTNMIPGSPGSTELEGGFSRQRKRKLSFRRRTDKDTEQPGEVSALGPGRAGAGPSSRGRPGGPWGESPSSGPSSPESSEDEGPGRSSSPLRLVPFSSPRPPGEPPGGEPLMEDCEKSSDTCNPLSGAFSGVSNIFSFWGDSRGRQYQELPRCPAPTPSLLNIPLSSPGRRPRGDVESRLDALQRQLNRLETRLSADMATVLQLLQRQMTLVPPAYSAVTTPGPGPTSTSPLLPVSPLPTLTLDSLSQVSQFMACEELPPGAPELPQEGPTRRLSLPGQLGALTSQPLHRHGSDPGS

| SMILES | hERG current change (%, negative = inhibition) at 10uM [%] |
| --- | --- |
| O=C(Nc1c2c(nn1-c1ccccc1)CS(=O)(=O)C2)C1CCCC1 | -0.437 |
| O=C(Nc1ccc(C(F)(F)F)cc1)c1cc(-c2cccnc2)nc2ccc(Br)cc12 | -16.2 |
| COc1ccc(Cl)cc1S(=O)(=O)N1CCC(C(=O)NCc2ccccn2)CC1 | -7.12 |
| CC(C)CCOP(N)(=O)Oc1ccccc1 (stereo not shown) | 9.05 |
| COc1ccc(/C=N/NC(=O)c2cccc([N+](=O)[O-])c2)cc1OC | 5.28 |
| CSc1nc(C)cc(Oc2ccc(OCCOc3ccccc3)nn2)n1 | -23.2 |
| O=C(NCCC1=CCCCC1)c1ccc(-n2cncn2)c([N+](=O)[O-])c1 | -22.5 |
| O=[N+]([O-])c1cccc2c(N3CCOCC3)ccnc12 | -17.6 |
| CN(C)S(=O)(=O)Nc1ccccn1 | 16.5 |
| CC(C#N)Sc1ncnc2sc3c(c12)CCC3 (stereo not shown) | 0.835 |
| O=C(COc1ccc(Cl)cc1)N1CCN(Cc2ccc([N+](=O)[O-])cc2)CC1.O=C(O)C(=O)O | -74.2 |
| O=C(NCC1CCCO1)C1CCN(C2CCN(Cc3cccs3)CC2)CC1 (stereo not shown) | -64.2 |
| CCOC(=O)c1c(CCl)nc2ccccc2c1-c1ccccc1 | 5.72 |
| COC(=O)[C@@]1(Cc2ccc(F)cc2)[C@H]2c3cc(C(=O)N4CCCC4)n(Cc4ccc(C(F)(F)F)nc4)c3C[C@H]2CN1C(=O)c1ccccc1 | -8.27 |
| O=C(Cn1nc(Cc2ccncc2)c2ccccc2c1=O)N1CCN(C(=O)c2ccco2)CC1 | -26.7 |
| CCOc1ccc(S(=O)(=O)N2CCC(C(=O)NCc3cccnc3)CC2)cc1 | -27.1 |
| CC(=O)N1CCN(c2ccccc2NC(=O)COc2ccc(Br)cc2)CC1 | -9.2 |
| COc1ccc2c(c1)C(c1ccc([N+](=O)[O-])cc1)=NNC(c1ccco1)=N2 | -60 |
| CC(C)C(=O)Nc1ccc(Cc2ccc(NC(=O)C(C)C)c(O)c2)cc1O | -23 |
| COCCN(C(=O)c1ccco1)c1nc(-c2ccccc2)cs1 | 4.36 |
| CC(=O)N1CCC2(CC1)C/C(=N\NC(=S)Nc1ccccc1F)c1cc(O)ccc1O2 | -69 |
| O=C(Nc1cccc(Cl)c1)OC1CCCCc2cccnc21 (stereo not shown) | 4.75 |

| SMILES | hERG current change (%, negative = inhibition) at 10uM [%] |
| --- | --- |
| CC(=O)N1CCN(c2ccc(NC(=O)c3ccc4c(c3)OCCO4)cc2Cl)CC1 | -64.7 |
| CN(C)CCNc1ncnc2sc(-c3ccccc3)cc12 | -21.1 |
| O=C(Nc1ccc(Br)cn1)c1ccc2ccccc2c1 | 26.8 |
| CCN1CCN(S(=O)(=O)c2ccc(Cl)c(C(=O)N(C)Cc3ccc(F)cc3)c2)CC1 | -25.1 |
| O=C(CCC1COc2ccccc2O1)N1CCCC1 (stereo not shown) | -3.13 |
| Cc1n[nH]c(=O)nc1NCc1ccccc1Cl | 3.23 |
| CCOc1ccc(C(=O)Nc2ccccc2N2CCCC2)cc1 | -22.8 |
| O=C(CN1CCC(C(=O)c2ccc3c(c2)OCCO3)CC1)NCc1ccc(F)cc1 | -30.2 |
| CCOC(=O)c1c(C)nc2c(C)cccn12 | -6.9 |
| O=C(NCc1cccc(C(F)(F)F)c1)c1cccc(Cl)c1Cl | 10.5 |
| CC1CN(Cc2ccccc2)c2nc3c(c(=O)n(CC(=O)O)c(=O)n3C)n2C1 (stereo not shown) | 18.8 |
| Cc1oc2c(c1C(=O)NCc1cccnc1)C(=O)c1ccccc1C2=O | -47 |
| Cn1c(=O)c2c(nc(CN3CCN(C(=O)c4ccco4)CC3)n2Cc2ccccc2)n(C)c1=O | -40.7 |
| Cc1ccc(C)c(OCC(=O)NCC(c2ccco2)N2CCCCC2)c1 (stereo not shown) | -2.72 |
| O=C(Cn1ncn2c(cc3ccccc32)c1=O)NCCC1=CCCCC1 | 7.76 |
| Cc1c(CN2CCC(C(=O)Nc3cccc(-c4cccc(Cl)c4)c3)CC2)cnn1C | -61.4 |
| CCN(CC)CCn1c2c(c(SCC(=O)Nc3ccccc3Cl)nc1=O)CCC2 | -59.8 |
| COC(=O)C(Cc1ccccc1)NC(=O)CCc1c[nH]c2ccccc12 (stereo not shown) | -8.09 |
| COCCNCC1C(Oc2ccc(Cl)cc2)C(=O)N1c1ccccc1C.Cl (stereo not shown) | -8.44 |
| Cc1ccc(/C=C2\C(=N)N3N=C(CC(=O)N4CCCCC4)SC3=NC2=O)cc1 | 17.4 |
| CCCSc1nnc2nc3c(nn12)c1ccccc1n3C | -49.7 |
